Results from PubChem BioAssay.
Active and inactive are the calls of the source.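 How the source made its calls, unless noted: active means inhibition above the hit cutoff set in the earlier primary screen (cut at about 27% in these data); inactive means the rest.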

The compounds below were run against Protein phosphatase methylesterase 1 (Homo sapiens) (UniProt Q9Y570) (assay: PME-1 inhibitor activity retest, confirmation, biochemical, fluorescence polarization, FP-Rh probe, triplicate (AID 2171;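 further: 0% = enzyme with DMSO and 100% = wells lacking PME-1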)). Conditions: recombinant PME-1, FP-Rh probe fluorescence polarization; at 5.9 µM; active compounds read high.
Chain of Protein phosphatase methylesterase 1 (Homo sapiens) (Q9Y570 whole entry, looked up): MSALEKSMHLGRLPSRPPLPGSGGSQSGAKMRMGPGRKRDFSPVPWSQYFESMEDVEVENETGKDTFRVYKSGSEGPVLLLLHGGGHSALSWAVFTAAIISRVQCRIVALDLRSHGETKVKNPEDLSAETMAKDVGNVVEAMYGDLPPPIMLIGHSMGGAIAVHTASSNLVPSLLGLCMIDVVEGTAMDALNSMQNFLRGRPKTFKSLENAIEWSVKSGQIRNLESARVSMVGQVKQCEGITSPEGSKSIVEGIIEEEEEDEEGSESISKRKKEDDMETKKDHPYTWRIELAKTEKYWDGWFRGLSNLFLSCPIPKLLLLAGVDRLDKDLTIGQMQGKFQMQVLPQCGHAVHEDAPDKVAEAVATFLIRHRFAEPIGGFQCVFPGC
For `Cc1ccc(C(C)C)c(OCc2ccc(C(=O)N/N=C/c3cccc(O)c3O)cc2)c1`, the inhibition was -4.31% (inactive).
For `O=C(CSc1nnc(SCc2ccccc2Cl)s1)N/N=C/c1c[nH]c2ccccc12`, the inhibition was 19.3% (inactive).
With `Cc1cc([N+](=O)[O-])ccc1-c1ccc(C2Nc3ccccc3C(=O)N2O)o1` (stereo not given) the inhibition was 25% (inactive).
For `COc1cccc2c1C(=O)c1c(O)c3c(c(O)c1C2=O)C[C@@](O)(C(=O)CO)C[C@@H]3O[C@H]1C[C@H](N)[C@H](O)[C@H](C)O1`, the inhibition was 36.3% (active).
With `COc1cccc(/C=N/Nc2ccc([N+](=O)[O-])cn2)c1O` the inhibition was 1.07% (inactive).
With `Nc1ccc(C(=O)N/N=C\c2cc(N=Nc3cccc4ccccc34)ccc2O)cc1` the inhibition was 15.1% (inactive).
In the case of `CCn1nc([N+](=O)[O-])c(C(C#N)c2nc3cc(C(F)(F)F)ccc3s2)c(Cl)c1=O` (stereo not given), the inhibition was 67.1% (active).
In the case of `Cc1ccc(O)c(N=CC2=C(O)c3ccccc3C2=O)c1`, the inhibition was 27.3% (active).
`COc1ccc(S(=O)(=O)/N=C2\C=C(Nc3ccc(O)cc3)C(=O)c3ccccc32)cc1` was tested, and the inhibition was 63.2% (active).
`COc1ccc(OC)c2[nH]c(C(=O)N/N=C/c3ccccc3O)cc12` was tested, and the inhibition was -0.45% (inactive).
With `Oc1ccccc1N=Nc1nc(-c2ccccc2)c(-c2ccccc2)[nH]1` the inhibition was -3.97% (inactive).
`CCCN(CCC)CCCNC(=O)c1cn(CC)c2ccc(S(=O)(=O)N(C)C3CCCCC3)cc2c1=O` was tested, and the inhibition was 50.9% (active).
For `Cc1ccc(-c2nc(Nc3ccc(O)cc3)c3ccccc3n2)cc1`, the inhibition was 6.25% (inactive).
In the case of `Nc1ccc2c(c1)C(=O)C(=O)c1ccccc1-2`, the inhibition was 36.4% (active).
With `Nc1ccc(Nc2nc3ccccc3[nH]2)cc1` the inhibition was 43.7% (active).
In the case of `CCN1/C(=C/C=C/c2oc3ccc(-c4ccccc4)cc3[n+]2CC)Oc2ccc(-c3ccccc3)cc21`, the inhibition was -81.5% (inactive).
In the case of `O=Nc1c(O)c2ccccc2c2ccccc12`, the inhibition was 65.8% (active).
In the case of `Cc1ccc(-c2c(C(=O)N/N=C/c3c[nH]c4ccccc34)nnn2-c2nonc2N)cc1`, the inhibition was 21.9% (inactive).
In the case of `CCC(=O)Nc1nc(C)c(-c2csc(Nc3cccc(O)c3)n2)s1`, the inhibition was 20% (inactive).
`COc1ccc(-c2csc(NC(=O)c3ccccc3NS(=O)(=O)c3ccc(F)c(F)c3)n2)cc1` was tested, and the inhibition was -5.29% (inactive).
`COc1ccc(O)c(/C=N/NC(=S)Nc2cccc(S(=O)(=O)N(C)C)c2)c1` was tested, and the inhibition was 25.4% (inactive).
`O=C(Nc1ccc(OC(F)(F)F)cc1)c1ccc2c(c1)no[n+]2[O-]` was tested, and the inhibition was 61.4% (active).
In the case of `COc1ccc(/C=N/NC(=S)Nc2ccccc2[N+](=O)[O-])cc1O`, the inhibition was 43.4% (active).
With `Brc1ccc(N/N=C(/N=Nc2nn[nH]n2)c2ccccc2)cc1` the inhibition was 57.1% (active).
In the case of `Cc1cc(C)nc(SCc2ccc(C(=O)N/N=C/c3cccc(O)c3O)cc2)n1`, the inhibition was -47% (inactive).
With `COC(=O)c1cc(C)nc2c1C(=O)C(=O)C=C2N1CCOCC1` the inhibition was 40% (active).
`N#C/C(=C/c1ccc(N2CCCCC2)o1)C(=O)NCCc1c[nH]c2ccccc12` was tested, and the inhibition was 22.2% (inactive).
With `Cc1ccc(C(C)C)c(OCc2ccc(C(=O)N/N=C/c3ccc(O)cc3O)cc2)c1` the inhibition was -0.21% (inactive).
With `Cc1ccc(Nc2nc(-c3ccc(O)cc3O)cs2)nc1` the inhibition was 34% (active).
With `O=C1C(Nc2ccccc2)=C/C(=N/S(=O)(=O)c2cccs2)c2ccccc21` the inhibition was 35.5% (active).
In the case of `COc1cc(OC)c2cc(C(=O)N/N=C/c3ccccc3O)[nH]c2c1`, the inhibition was 19.1% (inactive).
`O=C(O)c1ccccc1N/N=C/c1cc(Br)cc(Br)c1O` was tested, and the inhibition was 43.7% (active).
For `CCN(CC)S(=O)(=O)c1ccc(N/N=C/c2ccc(O)cc2O)nc1`, the inhibition was 35% (active).
For `COc1cccc(N2CCN(c3ncnc4c3[nH]c3ccc(F)cc34)CC2C)c1` (stereo not given), the inhibition was 26.7% (active).
In the case of `C/C(=N\Nc1cccc([N+](=O)[O-])c1)c1ccccc1O`, the inhibition was 39.4% (active).
For `CC1Oc2ccccc2C=C1/C=N/Nc1ccc(C(=O)O)cc1` (stereo not given), the inhibition was 34.8% (active).
In the case of `COc1ccc(O)c(-c2cc(-c3cccc(Br)c3)n[nH]2)c1`, the inhibition was 23.7% (inactive).
In the case of `O=c1c2ccccc2nc(N/N=C/c2c(O)ccc3ccccc23)n1O`, the inhibition was 43.9% (active).
`Cn1nc(-c2ccccn2)nc2c(=O)n(C)c(=O)nc1-2` was tested, and the inhibition was 45.9% (active).
For `N#C/C(=N\Nc1cccc([N+](=O)[O-])c1)C(=O)c1ccc(Br)cc1`, the inhibition was 29.5% (active).

What follows are compounds tested against Nuclear receptor coactivator 3 (Homo sapiens) (UniProt Q9Y6Q9) (assay: SRC3 coactivator transcriptional activity inhibitors, confirmation, cell-based, luminescence, quadruplicate (AID 588792;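 active means mean inhibition over 43.08%, the solvent-only control mean plus 3 SD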;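 further: 0% = DMSO treated cells and 100% = gossypol at 36 µM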)). Conditions: HEK293 GAL4-SRC3 luciferase reporter, at 3.6 µM, active compounds read high.
Chain of Nuclear receptor coactivator 3 (Homo sapiens) (Q9Y6Q9 whole entry, looked up, the tested form may be a part): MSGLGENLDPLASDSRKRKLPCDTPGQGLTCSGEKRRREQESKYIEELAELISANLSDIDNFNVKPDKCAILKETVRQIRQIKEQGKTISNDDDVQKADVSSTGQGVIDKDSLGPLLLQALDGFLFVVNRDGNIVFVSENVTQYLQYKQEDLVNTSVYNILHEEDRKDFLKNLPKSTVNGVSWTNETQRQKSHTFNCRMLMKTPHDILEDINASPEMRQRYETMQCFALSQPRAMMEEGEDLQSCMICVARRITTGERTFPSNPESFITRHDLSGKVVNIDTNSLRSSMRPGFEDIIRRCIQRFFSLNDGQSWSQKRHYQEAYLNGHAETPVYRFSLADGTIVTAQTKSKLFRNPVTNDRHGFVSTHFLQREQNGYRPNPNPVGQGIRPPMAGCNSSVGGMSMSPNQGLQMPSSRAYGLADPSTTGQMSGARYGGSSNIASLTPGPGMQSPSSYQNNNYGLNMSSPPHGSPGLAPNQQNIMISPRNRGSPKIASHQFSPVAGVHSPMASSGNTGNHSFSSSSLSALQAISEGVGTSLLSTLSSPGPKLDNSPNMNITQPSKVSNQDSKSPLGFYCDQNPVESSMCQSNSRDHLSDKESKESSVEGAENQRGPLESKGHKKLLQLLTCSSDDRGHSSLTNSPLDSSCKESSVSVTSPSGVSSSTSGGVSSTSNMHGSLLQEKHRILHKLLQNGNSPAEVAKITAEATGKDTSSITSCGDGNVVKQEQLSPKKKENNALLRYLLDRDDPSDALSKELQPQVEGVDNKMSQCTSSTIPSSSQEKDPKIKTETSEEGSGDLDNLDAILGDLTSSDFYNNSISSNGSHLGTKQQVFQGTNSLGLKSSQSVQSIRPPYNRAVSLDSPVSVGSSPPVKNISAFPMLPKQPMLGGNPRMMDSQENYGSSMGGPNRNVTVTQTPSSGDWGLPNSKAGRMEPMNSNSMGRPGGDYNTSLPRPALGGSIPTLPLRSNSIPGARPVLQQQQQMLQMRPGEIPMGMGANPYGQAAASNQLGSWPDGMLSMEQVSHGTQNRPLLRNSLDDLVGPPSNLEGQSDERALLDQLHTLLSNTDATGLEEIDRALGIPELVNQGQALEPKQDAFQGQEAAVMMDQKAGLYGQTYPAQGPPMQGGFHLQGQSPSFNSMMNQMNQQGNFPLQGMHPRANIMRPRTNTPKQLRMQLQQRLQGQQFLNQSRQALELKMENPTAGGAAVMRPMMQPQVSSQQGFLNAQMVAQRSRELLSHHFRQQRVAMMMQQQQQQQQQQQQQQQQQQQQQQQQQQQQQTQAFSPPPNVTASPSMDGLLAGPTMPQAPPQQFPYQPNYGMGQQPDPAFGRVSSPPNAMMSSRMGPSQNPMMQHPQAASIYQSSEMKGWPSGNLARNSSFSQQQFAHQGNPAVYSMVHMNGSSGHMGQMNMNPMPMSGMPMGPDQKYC
For `Cc1ccc(C(C)C)c(OCc2ccc(C(=O)N/N=C/c3cccc(O)c3O)cc2)c1`, the inhibition was 56.2% (active).
For `Cc1cc([N+](=O)[O-])ccc1-c1ccc(C2Nc3ccccc3C(=O)N2O)o1` (stereo not given), the inhibition was 23.6% (inactive).
For `COc1cccc2c1C(=O)c1c(O)c3c(c(O)c1C2=O)C[C@@](O)(C(=O)CO)C[C@@H]3O[C@H]1C[C@H](N)[C@H](O)[C@H](C)O1`, the inhibition was 49.7% (active).
For `COc1cccc(/C=N/Nc2ccc([N+](=O)[O-])cn2)c1O`, the inhibition was 48% (active).
In the case of `Nc1ccc(C(=O)N/N=C\c2cc(N=Nc3cccc4ccccc34)ccc2O)cc1`, the inhibition was 15.1% (inactive).
For `CCn1nc([N+](=O)[O-])c(C(C#N)c2nc3cc(C(F)(F)F)ccc3s2)c(Cl)c1=O` (stereo not given), the inhibition was 10.4% (inactive).
In the case of `COc1ccc(S(=O)(=O)/N=C2\C=C(Nc3ccc(O)cc3)C(=O)c3ccccc32)cc1`, the inhibition was 94.1% (active).
`COc1ccc(OC)c2[nH]c(C(=O)N/N=C/c3ccccc3O)cc12` was tested, and the inhibition was 30.1% (inactive).
In the case of `Oc1ccccc1N=Nc1nc(-c2ccccc2)c(-c2ccccc2)[nH]1`, the inhibition was 81.4% (active).
In the case of `Nc1ccc2c(c1)C(=O)C(=O)c1ccccc1-2`, the inhibition was 96.7% (active).
With `CCN1/C(=C/C=C/c2oc3ccc(-c4ccccc4)cc3[n+]2CC)Oc2ccc(-c3ccccc3)cc21` the inhibition was 98.3% (active).
For `CCC(=O)Nc1nc(C)c(-c2csc(Nc3cccc(O)c3)n2)s1`, the inhibition was 16.5% (inactive).
With `COc1ccc(-c2csc(NC(=O)c3ccccc3NS(=O)(=O)c3ccc(F)c(F)c3)n2)cc1` the inhibition was 69.3% (active).
In the case of `COc1ccc(O)c(/C=N/NC(=S)Nc2cccc(S(=O)(=O)N(C)C)c2)c1`, the inhibition was 24.6% (inactive).
In the case of `COc1ccc(/C=N/NC(=S)Nc2ccccc2[N+](=O)[O-])cc1O`, the inhibition was -21.4% (inactive).
With `Brc1ccc(N/N=C(/N=Nc2nn[nH]n2)c2ccccc2)cc1` the inhibition was 83.2% (active).
For `Cc1cc(C)nc(SCc2ccc(C(=O)N/N=C/c3cccc(O)c3O)cc2)n1`, the inhibition was 28.5% (inactive).
For `COC(=O)c1cc(C)nc2c1C(=O)C(=O)C=C2N1CCOCC1`, the inhibition was 69.5% (active).
With `Cc1ccc(C(C)C)c(OCc2ccc(C(=O)N/N=C/c3ccc(O)cc3O)cc2)c1` the inhibition was 77.2% (active).
In the case of `O=C1C(Nc2ccccc2)=C/C(=N/S(=O)(=O)c2cccs2)c2ccccc21`, the inhibition was 79.7% (active).
For `CCN(CC)S(=O)(=O)c1ccc(N/N=C/c2ccc(O)cc2O)nc1`, the inhibition was 68.3% (active).
`COc1cccc(N2CCN(c3ncnc4c3[nH]c3ccc(F)cc34)CC2C)c1` (stereo not given) was tested, and the inhibition was 95.2% (active).
For `O=c1c2ccccc2nc(N/N=C/c2c(O)ccc3ccccc23)n1O`, the inhibition was 55.4% (active).
With `Cn1nc(-c2ccccn2)nc2c(=O)n(C)c(=O)nc1-2` the inhibition was 74.8% (active).
In the case of `N#C/C(=N\Nc1cccc([N+](=O)[O-])c1)C(=O)c1ccc(Br)cc1`, the inhibition was 4.19% (inactive).
